PubChem BioAssay (Tox21)
Activity calls are given as the source filed them. Where a call stands in place of a potency, no number is given. The call rests on the fitted dose curve.

Experiment: G protein-coupled receptor (GPCR) small molecule agonists, calcium flux assay: HEK293 wild type cell line counter screen (AID 1920065)
Conditions: HEK293 WT calcium flux, fluorescence, agonist mode; series mostly up to 57.6 µM
Text: U.S. Tox21 Program National Center for Advancing Translational Sciences [NCATS] Division of Preclinical Innovation [DPI] U.S. Environmental Protection Agency [EPA] National Institutes of Environmental Health Sciences [NIEHS] National Toxicology Program [NTP] U.S. Food and Drug Administration [FDA] Assay overview: The increased intracellular calcium release that occurred upon G protein-coupled receptor (GPCR) activation led to the frequent use of calcium flux assays to detect GPCR activation. For the purpose of studying and screening compounds that may activate GPCR, receptor-overexpressing models were typically generated using Hek293 wild-type (WT) cells. In order to eliminate the compounds that may have induced calcium release for non-specific activation, a counter-assay utilizing calcium flux on Hek293 WT cells was performed. The data were formulated in order to serve as a control for any calcium flux detection utilizing Hek293 cells with either GPCR overexpression or gene modification. The procurement of Hek293 WT cells from ATCC. Fluorescence intensity can be utilized to determine the activation of the compound in a calcium flux assay. As a counter control, this cell line was utilized to screen the Tox21 10K compound library.
Assay Protocol Summary: Hek293 cells were dispensed at 1500cells/4uL/well in 1536-well black wall/clear bottom plates using a multidrop dispenser. After the assay plates were incubated at a 37 C/5% CO2 incubator for 18 hours, 4 uL of Calcium Dye Solution was added to each well. The plates were incubated at 37 C for 1 hour. For agonist mode, 23 nL of compounds dissolved in DMSO, positive control (ATP) or DMSO only was transferred to the assay plate by a pin tool station. The fluorescence intensity in the plates was measured using FDSS 7000EX kinetic plate reader with a filter set of Ex/Em=480/540 for 3 min at 1 sec intervals. Each test compound was measured at 15 concentrations and in triplicates.
Potency means the concentration at half of the fitted maximal effect.

SMILES | Potency
Nc1nc2ccc([N+](=O)[O-])cc2s1 | inactive
O=C(O)Cc1cc(I)c(Oc2cc(I)c(O)c(I)c2)c(I)c1 | inactive
NCCc1ccn[nH]1 | inactive
NCCCCCCNCCCCCCN | inactive
CC(=O)N1CCN(c2ccc(OC[C@H]3CO[C@](Cn4ccnc4)(c4ccc(Cl)cc4Cl)O3)cc2)CC1 | inactive
CO[Si](OC)(c1ccccc1)c1ccccc1 | inactive
Nc1ccc2c3c(cccc13)-c1ccccc1-2 | 39.3 µM (active)
Cc1cc(=O)oc2cc(N(C)C)ccc12 | inactive
O=C(O)c1ccc(-n2nc(-c3ccccc3O)nc2-c2ccccc2O)cc1 | inactive
C=C1c2cccc(O)c2C(O)=C2C(=O)[C@]3(O)C(O)=C(C(N)=O)C(=O)[C@@H](N(C)C)[C@@H]3[C@@H](O)[C@H]12 | inactive
O=C1CN(/N=C/c2ccc([N+](=O)[O-])o2)C(=O)N1 | inactive
O=C1c2c(O)ccc(O)c2C(=O)c2c(NCCNCCO)ccc(NCCNCCO)c21 | inactive
C#CCN(C)CCCOc1ccc(Cl)cc1Cl | inactive
C[C@H](CCC(=O)O)[C@H]1CC[C@H]2[C@@H]3C(=O)C[C@@H]4CC(=O)CC[C@]4(C)[C@H]3CC(=O)[C@]12C | inactive
OCCN1CCOCC1 | inactive
CCCOCC(C)OCC(C)O (stereo not given) | inactive
CCCCC(CC)COP(=O)(O)O (stereo not given) | inactive
CCOc1ccc(NC(N)=O)cc1 | inactive
Cc1cccc(N(C)C(=S)Oc2ccc3c(c2)C2CCC3C2)c1 (stereo not given) | inactive
CCC(C)C(C)=O (stereo not given) | inactive

SMILES | Potency
NO | inactive
CN(C)c1ccncc1 | inactive
OC/C=C/c1ccccc1 | inactive
O=C(CS(=O)Cc1ccco1)NC/C=C\COc1cc(CN2CCCCC2)ccn1 (stereo not given) | inactive
CCCCCCNC(=O)n1cc(F)c(=O)[nH]c1=O | inactive
CC(C)CCCCCCN | inactive
CNCCC(Oc1ccc(C(F)(F)F)cc1)c1ccccc1 (stereo not given) | inactive
CCCCCCCCC(CCCCCC)C(=O)O (stereo not given) | inactive
Nc1ccn([C@@H]2O[C@H](CO)[C@@H](O)C2O)c(=O)n1 (stereo not given in full) | inactive
O=C(NOCC1CC1)c1ccc(F)c(F)c1Nc1ccc(I)cc1Cl | inactive
CO[C@]1(NC(=O)CSC(F)F)C(=O)N2C(C(=O)O)=C(CSc3nnnn3CCO)CO[C@H]21 | inactive
CC1(C)[C@H](C(=O)O)N2C(=O)C[C@H]2S1(=O)=O | inactive
CC(C)c1ccc2c(c1)CC[C@H]1[C@](C)(CN)CCC[C@]21C | inactive
O=C(NN1CCCC1)NS(=O)(=O)c1ccc(Cl)cc1 | inactive
CCCC(CC)CCCCCCCN (stereo not given) | inactive
COC1=C(OC)C(=O)C(CCCCCCCCCCO)=C(C)C1=O | inactive
C(=C(c1ccccc1)c1ccccc1)c1ccccc1 | inactive
CN(C)[C@@H](CCOc1cccc2ccccc12)c1ccccc1 | inactive
CC(C(O)c1ccccc1)N(C)CCOC(c1ccccc1)c1ccccc1 (stereo not given) | inactive
COC(=O)C1=C(C)NC(COC(N)=O)=C(C(=O)OC(C)C)C1c1cccc(Cl)c1Cl (stereo not given) | inactive
